The text below walks through data of PubChem BioAssay.

Unmarked numbers belong to inactive results. Calls of active or inactive are those of the source.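 Rule for the calls: active = viability at or under a set limit in both replicates, limit being median viability minus 3 SD (cut at about 48% in these data, passing the limit was not always enough); inconclusive = at or under the limit in just one replicate; inactive = at or above the limit in both replicates.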

A short description of the assay: H69AR cell proliferation blockers – human, duplicate replicates, primary screen (AID 580).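 Note: 100% = mean luminescence of untreated wells and 0% = no signal.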 As to conditions: H69AR lung tumor cells viability, ATP luminescence, 72 h; at 10 µM; active compounds read low.
As to `O=C(NCC(F)(F)F)Nc1cccnc1`, the viability is 99.6%.
`CC(=O)Nc1ccc(S(=O)(=O)N2CCN(c3cc(C)nc4ccccc34)CC2)cc1`: the viability was 87.1%.
Regarding `CCc1nnc(NC(=O)CSc2nnc(-c3ccccc3OC)n2-c2ccccc2)s1`, the viability is 85.2%.
Then `CCOc1ccc(CCNc2nc3c(c(=O)n(C)c(=O)n3C)n2CC)cc1OCC`, with 88.9%; and `Cn1c(=O)c2c(nc(NCCNC(=O)c3ccco3)n2Cc2ccccc2Cl)n(C)c1=O`, with 72.5%.
For `Cc1ccc2cc(C(c3nnnn3C3CCCC3)N3CCN(c4ccc(F)cc4)CC3)c(=O)[nH]c2c1` (centres undefined), the viability was 67.6%.
Then `Cc1ccc(OCC2Cn3c(nc4c3c(=O)n(C)c(=O)n4C)O2)cc1` (centres undefined), with 93%.
Regarding `Cc1c(C(=O)N2CCN(c3ccccc3)CC2)sc2ncnc(N3CCN(c4ccccc4)CC3)c12`, the viability was 93%.
Then `COc1cccc(-c2nnc(SCC(N)=O)n2-c2ccc(Cl)cc2)c1`, with 97.1%.
With `CC1=C(C(=O)N2CCOCC2)C(c2ccccc2F)C2=C(CCCC2=O)N1` (centres undefined), the viability is 98.8%.
On to `C/C=C(\C)c1nnc(NC(=O)OCC)s1`, for which the viability was 96.4%.
Consider `C[C@H](CCC(=O)O)[C@H]1CC[C@H]2[C@@H]3C(=O)C[C@@H]4CC(=O)CC[C@]4(C)[C@H]3CC(=O)[C@]12C`, for which the viability was 96%.
With `Cc1ccc2c(c1)nnn2C1CCN(C(=O)NC23CC4CC(CC(C4)C2)C3)CC1`, the viability is 92.1%.
Then `CN(C)C(CNC(=O)Nc1cccc(Cl)c1)c1cccnc1` (centres undefined), with 90.6%; and `FC(F)Oc1cccc2cccnc12`, with 94%; and `CCOc1cc(C(=O)Nc2c3c(nn2C(C)(C)C)CS(=O)C3)cc(OCC)c1OCC` (centres undefined), with 101%.
As for `CC(=O)Nc1ccc(N=Cc2nc(-c3ccc(C)cc3)oc2O)cc1`, the viability was 94.5%.
Turning to `N#CC1=C(N)N2C(=C(C#N)C13CCCCC3)SC1CCCCC12O` (centres undefined), the viability was 76.1%.
Then `O=S(=O)(c1ccc(Br)s1)N1CCN(c2ccccc2)CC1`, with 87.6%.
For `c1coc(-c2nnc(-c3cccs3)o2)c1`, the viability was 102%.
Take `CN1[C@@H]2CC(OC(=O)[C@H](CO)c3ccccc3)C[C@H]1[C@@H]1O[C@@H]12` (some centres undefined): the viability is 102%.
`CCCN1CCN(C(=O)Cn2cccc2C(=O)c2ccccc2)CC1`: the viability is 100%.
For `CC(CCc1ccccc1)NCC(O)c1ccc(O)c(C(N)=O)c1` (centres undefined), the viability was 93.8%.
Turning to `Cc1nc2c(-c3ccccc3)c(C)[nH]n2c(=O)c1Cl`, the viability was 77.5%.
`CCCC(=O)n1nc(-c2ccc(OC)cc2)nc1N`: the viability is 105%.
For the compound `O=C(C1CCN(C2CC(=O)N(c3ccc(F)cc3)C2=O)CC1)N1CCOCC1` (centres undefined), the viability is 101%.
`O=C(NCc1cccs1)C1CC(=O)N(C2CCCC2)C1` (centres undefined): the viability was 94.4%.
Regarding `CCC(C)NCC(O)COCc1ccc(Cl)cc1` (centres undefined), the viability is 99.7%.
For the compound `CSc1c(CC(=O)NCCO)n(C)c2ccccc12`, the viability was 102%.
On to `O=C(O)c1ccc(COc2c(F)c(F)c(F)c(F)c2F)o1`, for which the viability was 92.9%.
As for `CSc1ncc(Cl)c(C(=O)Nc2ccc(S(=O)(=O)N3CCOCC3)cc2)n1`, the viability was 101%.
On to `S=C(c1ccc(N2CCOCC2)cc1)N1CCCCC1`, for which the viability is 93.5%.
Take `CCOC(=O)C1CCN(c2cc(C)nc3cc(-c4cccc(F)c4)nn23)CC1`: the viability is 90.4%.
Consider `O=S(=O)(Nc1nc2ccccc2nc1NCc1ccco1)c1cccs1`, for which the viability is 29% (active).
The result for `OC(CCCN1CCC(O)(c2ccc(Cl)cc2)CC1)c1ccc(F)cc1` (centres undefined) reads 66.1%; that for `C=CCN1C(=O)C2(/C(=C(\O)c3ccc4c(c3)OCCO4)C(=O)C(=O)N2CCCOC)c2ccccc21` (centres undefined), 95.9%; that for `Cc1ccc2c(c1)N(CC(=O)N1CCCCC1c1cccnc1)C(=O)CO2` (centres undefined), 95%.
With `O=C(CSc1n[nH]c(=O)[nH]c1=O)c1ccccc1`, the viability was 101%.
The result for `O=[N+]([O-])c1cccc2cn[nH]c12` reads 99.5%.

The viability is a read-out of living cells in per cent, often relative to untreated cells.
